Hit rate of the full screen: of about 59,000 compounds, about 6,200 (11%) were called active. Not shown: some 9% with an inconclusive outcome. The sample holds actives, similar compounds and a random draw of the others, so the mix is not that of the screen. Rule as the data show it: active = max dye-equivalent concentration above about 10 nM; inconclusive = mostly about 1.1 nM to 9.6 nM; inactive = weaker than that.
assay: qHTS Assay for Spectroscopic Profiling in 4-MU Spectral Region; details: compound autofluorescence, 340/450 nm, 4-MU equivalents; hits give high values
Summary of the method: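 Compounds in 100 mM Tris, pH 8.0, sat 15 min at room temperature before fluorescence was read at 340 nm excitation/450 nm emission; a per-plate six-point 4-MU standard curve converted signals to dye-equivalent concentration at each compound concentration.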

Max dye-equivalent concentration, active:
C=CCn1c(N)c(S(=O)(=O)c2cccs2)c2nc3ccccc3nc21 3700 nM, O=C(CSC1=Nc2ccccc2C2=NC(c3ccccc3)C(=O)N12)NCC1CCCO1 (stereo unspecified) 750 nM, Cc1ccc(OCC(=O)Nc2ccc(-c3nc4ncccc4o3)cc2)cc1 25 nM, CCC(c1nnnn1Cc1ccco1)N(Cc1cc2cc(OC)ccc2[nH]c1=O)C1CCCCC1 (stereo unspecified) 22 nM, CCCCn1c(SCC(=O)NCC2CCCO2)nc2ccc(N3CCOCC3)cc2c1=O (stereo unspecified) 62 nM, Cc1cc(C)c2nc(N3CCCC3)c(C#N)cc2c1 130 nM, CC(C)Cc1nc(N2CCOCC2)c(C#N)c2c1CCC2 56 nM, NC(=O)COc1ccc2c3c(c(=O)oc2c1)CCCCC3 26 nM, CC1CCCCN1CC(=O)NCc1ccc2c(c1)OCO2 (stereo unspecified) 51 nM

Max dye-equivalent concentration, inactive:
CC(=O)c1cccc(S(=O)(=O)N2CCC(n3nnc4cc(F)ccc43)CC2)c1, Cc1ccnc(N2CCC(C(=O)NC3CCCCCC3)CC2)n1, CC(=O)c1cnc(Nc2nc(C)c3cc(C)ccc3n2)nc1C, COc1cccc(-c2nc(Nc3ccncc3)c3ccccc3n2)c1, COC(=O)c1nc(NC(=O)c2ccc(Cl)cc2)n[nH]1, CCCCC(=O)N1CC2(C)CN(C(=O)CCCC)CC(C)(C1)C2=O, O=C(N1CCOCC1)N1CCOCC1, O=C(CSc1nnc(-c2ccc(NS(=O)(=O)c3ccccc3)cc2)o1)NCC1CCCO1 (stereo unspecified), COc1ccc(CNC2CCCCC2)cc1, Cc1ccc(Cc2nc(-c3cccc(C)c3)no2)cc1, CCCCn1nnnc1NCc1cc(OC)c(OC)c(OC)c1, COC(=O)c1cc(Cl)c(NC(=O)c2ccco2)cc1OC, CCc1cc(Br)ccc1NC(=O)C1CCCO1 (stereo unspecified), CCCOc1ccc(/C(O)=C2/C(=O)C(=O)N(CCN(C)C)C2c2ccc(OC)c(OC)c2)cc1 (stereo unspecified), COC(=O)c1ccc(N(CC(=O)NC2CCCC2)C(=O)CNC(=O)c2ccco2)cc1, COc1ccc(CNC(=O)C2CCN(S(=O)(=O)N3CCOCC3)CC2)cc1, Cc1cc2c(cc1C)NC1=C(N2)O[C@H](c2c[nH]c3ccc(COc4ccccc4)cc23)C1=O, Cc1ccc(-c2c3c(=O)n(C)c(=O)n(C)c3cn2-c2ccccc2O)cc1, COC(=O)c1sc(NC(=O)c2ccc(OC)cc2OC)nc1C, Cc1cc(C)c(C(=O)CN2C(=O)CCC2=O)cc1C, Cc1ccccc1NC(=O)CNc1ccccc1N1CCCCC1, CCCNS(=O)(=O)c1ccc2c(c1)CCCN2C(C)=O, COc1ccc(F)cc1S(=O)(=O)Nc1ccc2c(c1)OCO2, COc1ccc(-c2n[nH]c(C)c2-c2ccc(OC)c(OC)c2)c(O)c1, Cc1ccc(F)cc1NC(=O)c1cccc(N(C)C)c1, CCOc1ccccc1N=C1NC(=O)CS1, COc1ccc(C(=O)NCc2cn3ccccc3n2)cc1, COc1ccc(C[C@H](N)C(=O)N[C@@H]2[C@H](O)[C@H](n3cnc4c(N(C)C)ncnc43)O[C@@H]2CO)cc1, O=C(c1ccccc1)c1ccc(OC(=O)N2CCCC2)cc1, COc1ccc(OC)c(C(c2nnnn2C(C)(C)C)N2CCc3ccccc3C2)c1 (stereo unspecified), Cc1nn(CC(=O)Nc2ccc3c(c2)nc(CN2CCCCC2)n3C)c(=O)c2ccccc12, Cc1ccc(S(=O)(=O)N2CCC(C(=O)N[C@@H](C)C(=O)NCc3ccccc3)CC2)cc1, O=C(CN1CCOCC1)Nc1ccc(NC(=O)CN2CCOCC2)c(Cl)c1, Cc1noc(C)c1C(=O)Nc1ccccn1, O=C(Nc1cccc2c1CCCC2)C1CCN(C(=O)NC2CCCCC2)CC1, COc1ccc(NC(C)=O)cc1NC(=O)CN1CCN(C2c3ccccc3-c3ccccc32)CC1, CCCC(=O)Nc1ccc2c(c1)nc1n2CCSC1, COc1ccc(OC)c(-n2cc3c(=O)n(C)c(=O)n(C)c3c2)c1, COc1ccc(NC(=O)N2CC3(CCN(C(=O)c4cccn4C)CC3)C2)cc1, O=C(CCn1c(=S)[nH]c2ccccc2c1=O)NCCCN1CCCC1=O, CCOC(=O)CSc1nnc(CNc2ccc(F)cc2)o1, NC[C@@H]1O[C@H](O[C@@H]2[C@H](O[C@@H]3O[C@H](CO)[C@@H](COC[C@H]4O[C@@H](CN)[C@@H](O)[C@@H](O)[C@@H]4N)[C@@H]3O)[C@@H](O)[C@@H](N)C[C@H]2N)[C@@H](N)[C@H](O)[C@@H]1O, Oc1ccc2nc(Cc3ccccc3)[nH]c2c1, COc1ccccc1NC(=O)C1=C(C)Nc2nnnn2C1c1cccc(Br)c1 (stereo unspecified), O=C(Nc1ccncc1)c1c(F)cccc1F, C[C@@H](N)[C@@H](C)Cc1ccccc1, CC12C(=O)N(n3cnnc3)C(=O)C1C1C=CC2C1 (stereo unspecified)

Source: PubChem BioAssay AID589 (National Center for Advancing Translational Sciences (NCATS), 2007)
